The source of these data is PubChem BioAssay AID463 (The Scripps Research Institute Molecular Screening Center, 2006).

Screen size: about 56,000 compounds; about 710 (1.3%) were called active.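 How the source made its calls: active means inhibition above the mean inhibition of all tested compounds plus 3 SD (cut at about 28% in these data); inactive means the rest.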 The entries come from a sample that favours actives as a whole.

This assay can be described thus: cytotoxicity toward Jurkat T cells, primary screen, cytotoxicity control, cell-based, Jurkat E6.1, 60K MLSMR library (AID 463). To be noted: Jurkat E6.1 viability, ATP luminescence, 48 h; at 4 µM; hits give high values.
Regarding `Cc1cc(C)n(-c2ccc(Cl)c(C(=O)O)n2)n1`, the inhibition (usually the change of the read-out against control, counted positive when it falls) is -4.6% (inactive).

Take `CCCc1[nH]nc2c1C(c1ccc(Br)s1)C(C#N)=C(N)O2` (stereo not drawn): the inhibition was 29.4% (active).

Take `CC1COC2C(O1)N(S(C)(=O)=O)CCN2S(C)(=O)=O` (stereo not drawn): the inhibition is -1.8% (inactive).

Consider `CC(C)(O)C#Cc1ccc(C(=O)N2CCC(C(N)=O)(N3CCCCC3)CC2)cc1`, for which the inhibition is -6.2% (inactive).

Consider `CCOc1cc(NC(=O)c2ccco2)c(OCC)cc1NC(=O)COc1ccccc1`, for which the inhibition was 0.4% (inactive).

Regarding `NC(=O)c1ccsc1NC(=O)c1ccco1`, the inhibition is -2.4% (inactive).

Consider `Cn1c(NC(=O)c2ccc3c(c2)OCO3)cc(=O)n(C)c1=O`, for which the inhibition is -10.9% (inactive).

Regarding `COCCn1c(SCC(=O)Nc2cc(Cl)ccc2OC)nc2c(c1=O)SC(C)C2` (stereo not drawn), the inhibition was 6.8% (inactive).

Regarding `CCC(=NC1CC(C)(C)NC(C)(C)C1)C1=C(O)CC(C)(C)CC1=O`, the inhibition is -4.2% (inactive).

On to `Cc1cc(Nc2cccc(C)c2C)n2ncnc2n1`, for which the inhibition was 2.2% (inactive).

Turning to `Cc1cc(Nc2cccc(F)c2)n2ncnc2n1`, the inhibition was 0.2% (inactive).

Consider `O=C(Nc1ccc2c(c1)OCCO2)c1ccncc1`, for which the inhibition was 3.8% (inactive).

For the molecule `Cc1oc(-c2ccccc2F)nc1CS(=O)(=O)CC(=O)NCCCN(C)C1CCCCC1`, the inhibition is 5% (inactive).

Regarding `Cc1cc(NC(=O)CSCc2nc(-c3cccc(Cl)c3)oc2C)no1`, the inhibition is 0.8% (inactive).

As to `COc1ccc(N=Cc2c(O)[nH]c3ccccc23)cc1OC`, the inhibition was 39.2% (active).

Regarding `CCOc1ccc(Cn2nnc(C(=O)NCc3ccccc3)c2N)cc1`, the inhibition is 2.3% (inactive).

Turning to `CC(C)Cc1cc(C(=O)NCCc2ccccc2)no1`, the inhibition is 6% (inactive).

Regarding `COC(=O)c1[nH]c2ccccc2c1NS(=O)(=O)c1ccc(OC)cc1OC`, the inhibition was -1.9% (inactive).

With `Cn1c(=O)[nH]c(=O)c2c1nc(CN1CCN(c3ccccc3F)CC1)n2CCc1ccccc1`, the inhibition is 0% (inactive).

Take `CCOC(=O)CSC1=C(C#N)C(c2sccc2C)CC(=O)N1` (stereo not drawn): the inhibition is 93.2% (active).

As to `CCC(=O)Nc1ccc(C(=O)Nc2ccc3c(c2)C(=O)N(CC2CCCO2)C3=O)cc1` (stereo not drawn), the inhibition was -3.3% (inactive).

Consider `Cc1nnc(NC(=O)CSc2nccn2-c2cccc(C)c2C)s1`, for which the inhibition is 71.5% (active).

In the case of `COc1nc(Oc2ccc(=O)n(C)n2)nc(N(C)C)n1`, the inhibition was 4.9% (inactive).
